# Where “and” joins values, the source holds several entries; their conditions need not be identical. Equal values may be shown once. The whole screen tested about 5,500 compounds, of which about 2,000 (36%) were called active. Another 18% or so got no clear call; they are omitted. Some of the results follow. Values without a mark were called inactive. Rule as the data show it: active = normalized growth mostly below about 0.91 (no sharp cut-off); inconclusive = no clear call, values can overlap the other calls; inactive = mostly above about 0.92.
# Assay: chemical genetic growth profiling, strain panel (AID 1159580);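 also: tested at 20 µM; growth read once vehicle control cultures reached saturation at 30 °C; 1 = growth at the plate median or of vehicle wells; lower values mean less growth of the strain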
# Conditions: growth OD
smiles,measurement,setting,value
NC(CO)C(=O)NNCc1ccc(O)c(O)c1O (configuration not stated),normalized growth,"S. cerevisiae deletion strains, locus YJR066W, strain TOR1, stronger effect = lower value",0.99
same,normalized growth,"S. cerevisiae deletion strains, locus YJR075W, strain HOC1, stronger effect = lower value",1.01 and 0.944
same,normalized growth,"S. cerevisiae deletion strains, locus YKL009W, strain mrt4, stronger effect = lower value",0.973
same,normalized growth,"S. cerevisiae deletion strains, locus YKL068W, stronger effect = lower value",1.01
same,normalized growth,"S. cerevisiae deletion strains, locus YKL085W, strain MDH1 (second series), stronger effect = lower value",1
same,normalized growth,"S. cerevisiae deletion strains, locus YKL085W, strain MDH1, stronger effect = lower value",1
same,normalized growth,"S. cerevisiae deletion strains, locus YKL160W, strain elf1, stronger effect = lower value",1.02
same,normalized growth,"S. cerevisiae deletion strains, locus YKR001C, strain vps1, stronger effect = lower value",0.986
same,normalized growth,"S. cerevisiae deletion strains, locus YKR026C, strain gcn3, stronger effect = lower value",0.991
same,normalized growth,"S. cerevisiae deletion strains, locus YKR091W, strain srl3, stronger effect = lower value",0.993
same,normalized growth,"S. cerevisiae deletion strains, locus YLL001W, strain dnm1, stronger effect = lower value",1.03
same,normalized growth,"S. cerevisiae deletion strains, locus YLL026W, stronger effect = lower value",1.02
same,normalized growth,"S. cerevisiae deletion strains, locus YLL041C, strain sdh2, stronger effect = lower value",1
same,normalized growth,"S. cerevisiae deletion strains, locus YLR027C, strain aat2, stronger effect = lower value",1.01
same,normalized growth,"S. cerevisiae deletion strains, locus YLR039C, strain RIC1, stronger effect = lower value",1.01
same,normalized growth,"S. cerevisiae deletion strains, locus YLR058C, strain SHM2, stronger effect = lower value",1.01
same,normalized growth,"S. cerevisiae deletion strains, locus YLR102C, strain apc9, stronger effect = lower value",0.983
same,normalized growth,"S. cerevisiae deletion strains, locus YLR113W, strain HOG1, stronger effect = lower value",1.1
same,normalized growth,"S. cerevisiae deletion strains, locus YLR221C, strain rsa3, stronger effect = lower value",0.951
same,normalized growth,"S. cerevisiae deletion strains, locus YLR258W, strain gsy2, stronger effect = lower value",0.974
same,normalized growth,"S. cerevisiae deletion strains, locus YLR262C, strain YPT6 (second series), stronger effect = lower value",0.915
same,normalized growth,"S. cerevisiae deletion strains, locus YLR262C, strain YPT6, stronger effect = lower value",1.04
same,normalized growth,"S. cerevisiae deletion strains, locus YLR268W, strain sec22, stronger effect = lower value",0.984
same,normalized growth,"S. cerevisiae deletion strains, locus YLR320W, strain mms22, stronger effect = lower value",0.987
same,normalized growth,"S. cerevisiae deletion strains, locus YLR330W, strain CHS5, stronger effect = lower value",1.01
same,normalized growth,"S. cerevisiae deletion strains, locus YLR342W, strain FKS1 (second series), stronger effect = lower value",1.06
same,normalized growth,"S. cerevisiae deletion strains, locus YLR342W, strain FKS1, stronger effect = lower value",1.01
same,normalized growth,"S. cerevisiae deletion strains, locus YLR357W, strain rsc2, stronger effect = lower value",0.911
same,normalized growth,"S. cerevisiae deletion strains, locus YLR370C, strain arc18, stronger effect = lower value",0.995
same,normalized growth,"S. cerevisiae deletion strains, locus YLR371W, strain rom2, stronger effect = lower value",0.991
same,normalized growth,"S. cerevisiae deletion strains, locus YLR384C, strain iki3, stronger effect = lower value",1
same,normalized growth,"S. cerevisiae deletion strains, locus YLR418C, strain cdc73, stronger effect = lower value",0.98
same,normalized growth,"S. cerevisiae deletion strains, locus YML016C, strain PPZ1, stronger effect = lower value",1.01
same,normalized growth,"S. cerevisiae deletion strains, locus YML032C, strain rad52, stronger effect = lower value",0.993
same,normalized growth,"S. cerevisiae deletion strains, locus YML120C, strain ndi1, stronger effect = lower value",1.01
same,normalized growth,"S. cerevisiae deletion strains, locus YML124C, strain tub3, stronger effect = lower value",0.996
same,normalized growth,"S. cerevisiae deletion strains, locus YMR058W, strain fet3, stronger effect = lower value",0.688 (active)
same,normalized growth,"S. cerevisiae deletion strains, locus YMR078C, strain ctf18, stronger effect = lower value",0.992
same,normalized growth,"S. cerevisiae deletion strains, locus YMR125W, strain sto1, stronger effect = lower value",1.01
same,normalized growth,"S. cerevisiae deletion strains, locus YMR129W, stronger effect = lower value",0.992
same,normalized growth,"S. cerevisiae deletion strains, locus YMR205C, strain PFK2, stronger effect = lower value",1.07
same,normalized growth,"S. cerevisiae deletion strains, locus YMR223W, strain ubp8, stronger effect = lower value",1.01
same,normalized growth,"S. cerevisiae deletion strains, locus YMR231W, strain pep5, stronger effect = lower value",0.991
same,normalized growth,"S. cerevisiae deletion strains, locus YMR307W, strain GAS1, stronger effect = lower value",1 and 0.976
same,normalized growth,"S. cerevisiae deletion strains, locus YNL067W, strain RPL9B, stronger effect = lower value",0.984
same,normalized growth,"S. cerevisiae deletion strains, locus YNL071W, strain lat1, stronger effect = lower value",1.01
same,normalized growth,"S. cerevisiae deletion strains, locus YNL153C, strain GIM3, stronger effect = lower value",1
same,normalized growth,"S. cerevisiae deletion strains, locus YNL175C, strain NOP13, stronger effect = lower value",0.988
same,normalized growth,"S. cerevisiae deletion strains, locus YNL183C, strain NPR1, stronger effect = lower value",0.99
same,normalized growth,"S. cerevisiae deletion strains, locus YNL197C, strain WHI3, stronger effect = lower value",0.935
same,normalized growth,"S. cerevisiae deletion strains, locus YNL209W, strain ssb2, stronger effect = lower value",0.9 (active)
same,normalized growth,"S. cerevisiae deletion strains, locus YNL224C, strain SQS1, stronger effect = lower value",1.01
same,normalized growth,"S. cerevisiae deletion strains, locus YNL233W, strain BNI4, stronger effect = lower value",0.998
same,normalized growth,"S. cerevisiae deletion strains, locus YNL248C, strain rpa49, stronger effect = lower value",0.946
same,normalized growth,"S. cerevisiae deletion strains, locus YNL250W, strain rad50, stronger effect = lower value",0.983
same,normalized growth,"S. cerevisiae deletion strains, locus YNL271C, strain bni1, stronger effect = lower value",1
same,normalized growth,"S. cerevisiae deletion strains, locus YNL298W, strain CLA4, stronger effect = lower value",0.988
same,normalized growth,"S. cerevisiae deletion strains, locus YNL307C, strain MCK1, stronger effect = lower value",0.982
same,normalized growth,"S. cerevisiae deletion strains, locus YNL322C, strain KRE1 (second series), stronger effect = lower value",0.999
same,normalized growth,"S. cerevisiae deletion strains, locus YNR049C, strain mso1, stronger effect = lower value",0.99
same,normalized growth,"S. cerevisiae deletion strains, locus YNR052C, strain pop2, stronger effect = lower value",1.01
same,normalized growth,"S. cerevisiae deletion strains, locus YOL012C, strain htz1",0.788
same,normalized growth,"S. cerevisiae deletion strains, locus YOL147C, strain pex11, stronger effect = lower value",0.98
same,normalized growth,"S. cerevisiae deletion strains, locus YOR001W, strain rrp6, stronger effect = lower value",1.03
same,normalized growth,"S. cerevisiae deletion strains, locus YOR061W, strain CKA2, stronger effect = lower value",1.01
same,normalized growth,"S. cerevisiae deletion strains, locus YOR069W, strain VPS5, stronger effect = lower value",1
same,normalized growth,"S. cerevisiae deletion strains, locus YOR070C, strain gyp1, stronger effect = lower value",0.972
same,normalized growth,"S. cerevisiae deletion strains, locus YOR080W, strain dia2, stronger effect = lower value",1.01
same,normalized growth,"S. cerevisiae deletion strains, locus YOR083W, strain WHI5 (second series), stronger effect = lower value",0.978
same,normalized growth,"S. cerevisiae deletion strains, locus YOR083W, strain WHI5, stronger effect = lower value",0.986
same,normalized growth,"S. cerevisiae deletion strains, locus YOR106W, strain vam3, stronger effect = lower value",0.948
same,normalized growth,"S. cerevisiae deletion strains, locus YOR136W, strain idh2, stronger effect = lower value",0.97
same,normalized growth,"S. cerevisiae deletion strains, locus YOR144C, strain elg1, stronger effect = lower value",0.987
same,normalized growth,"S. cerevisiae deletion strains, locus YOR184W, strain ser1, stronger effect = lower value",0.993
same,normalized growth,"S. cerevisiae deletion strains, locus YOR231W, strain MKK1, stronger effect = lower value",1.07
same,normalized growth,"S. cerevisiae deletion strains, locus YOR265W, strain rbl2, stronger effect = lower value",0.996
same,normalized growth,"S. cerevisiae deletion strains, locus YOR270C, strain vph1, stronger effect = lower value",0.996
same,normalized growth,"S. cerevisiae deletion strains, locus YOR290C, strain snf2, stronger effect = lower value",0.957
same,normalized growth,"S. cerevisiae deletion strains, locus YOR316C, strain cot1, stronger effect = lower value",0.991
same,normalized growth,"S. cerevisiae deletion strains, locus YPL051W, strain arl3, stronger effect = lower value",0.973
same,normalized growth,"S. cerevisiae deletion strains, locus YPL055C, strain LGE1, stronger effect = lower value",1.01 and 0.959
same,normalized growth,"S. cerevisiae deletion strains, locus YPL078C, strain atp4, stronger effect = lower value",1.02
same,normalized growth,"S. cerevisiae deletion strains, locus YPL106C, strain sse1, stronger effect = lower value",0.936
same,normalized growth,"S. cerevisiae deletion strains, locus YPL240C, strain hsp82, stronger effect = lower value",0.991
same,normalized growth,"S. cerevisiae deletion strains, locus YPL241C, strain CIN2, stronger effect = lower value",1.01
same,normalized growth,"S. cerevisiae deletion strains, locus YPL256C, strain CLN2, stronger effect = lower value",1.09
same,normalized growth,"S. cerevisiae deletion strains, locus YPR119W, strain clb2, stronger effect = lower value",0.999
same,normalized growth,"S. cerevisiae deletion strains, locus YPR141C, strain kar3, stronger effect = lower value",0.987
same,normalized growth,"S. cerevisiae deletion strains, locus YPR163C, strain tif3, stronger effect = lower value",0.991
same,normalized growth,"S. cerevisiae deletion strains, locus YPR167C, strain met16, stronger effect = lower value",0.994
same,normalized growth,"S. cerevisiae deletion strains, strain wtn01, stronger effect = lower value",1.02
same,normalized growth,"S. cerevisiae strains, strain wild type, stronger effect = lower value",1

# — PubChem BioAssay AID1159580 (chemical genetic matrix, 2015)
